Screening results as filed in PubChem BioAssay.
Only some compounds are listed: those with a hit (about 2.2% of all), similar ones and a draw of the others.
Abeta yeast res – compounds reversing amyloid beta toxicity in yeast | yeast expressing A-beta42, growth rescue, OD600, 48 h; response scale: 0% DMSO, 100% iron-clioquinol control | actives 0.063% (n = 410,000) | Potency, µM (series often up to 46.1 µM), most hits filed as activators; further: nearly all actives have a fitted effect of over 55% in size
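Growth rescue measured by 600 nm absorbance after 48 h yeast culture at 30 C with compound. Values normalized between DMSO and an equimolar ferric chloride plus clioquinol control.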
Mito fusion act – blocks mitochondrial division or promotes mitochondrial fusion; S. cerevisiae fusion-defective mutant growth rescue, CellTiterGlo 48 h; Potency, µM (doses to about 46.1 µM), without a hit: at the top dose growth rescue (activation), actives largely listed as activators; AID 485298; actives 0.23% (n = 320,000); further: % of control where 0% means no effect; nearly all actives have a fitted effect of over 45% in size
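Growth-rescue viability read-out: after 48 h at the non-permissive 37C in glycerol/ethanol YPEG, yeast mitochondrial fusion mutants are measured by CellTiterGlo luminescence; compounds (23 nl pinned per well) restoring growth score as division inhibitors or fusion activators.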
TDP-43 yeast inh – TDP-43 toxicity inhibition in yeast. TDP-43 expressing yeast growth rescue, BacTiter-Glo, 24 h. Potency, µM (top dose mostly 46.1 µM), inactives show top-dose growth rescue (activation), usual class: activators. actives 1.8% (n = 410,000); further: % of control where 0% means no effect; nearly all actives have a fitted effect of over 50% in size
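Yeast expressing TDP-43 (pregrown in raffinose, seeded at OD600=0.02 in galactose medium) exposed to compounds 24 hr at 30 deg C. Growth read by BacTiter-Glo luminescence; rescue of toxicity appears as increased signal.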
aSyn yeast inh – rescues yeast growth from alpha-synuclein toxicity; Yeast expressing alpha-synuclein, growth rescue, BacTiter-Glo, 24 h; Potency, µM (highest dose often 46.1 µM), for inactives: at the top dose growth rescue (activation), actives largely listed as activators; actives 0.14% (n = 370,000); further: % of control where 0% means no effect; nearly all actives have a fitted effect of over 65% in size
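Screening used galactose-induced yeast with toxic alpha-synuclein levels, exposed to compound for 24 hr at 30 deg C. Cell growth, read with BacTiter-Glo luminescence, gave the measured signal.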
FUS suppressor – FUS proteinopathy suppression in yeast; S. cerevisiae FUS-expressing, growth rescue, OD600, 24 h; AID 1347120; actives 0.24% (n = 390,000); Potency, µM (titrated, usually from 76.6 µM), most hits filed as activators;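 further: plate controls were DMSO vehicle for no effect and reference control for full effect; nearly all actives have a fitted effect of over 55% in size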
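Yeast FUS proteinopathy model; galactose-induced FUS (2%), starting OD 0.005. Cpds in dilution series, 24hr, 30C, 99% humidity. Abs 600 nm growth. Pos ctrl CP55940 (top 92uM final); neg ctrl DMSO.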
ERG-DNA inh – blocks human ERG Ets domain binding to DNA; P11308; fluorescence polarization, His-ERG Ets domain / labelled DNA; Potency, µM (titrated, usually from 76.9 µM), for the others: at the top dose FP activity, negative = inhibition, actives largely listed as inhibitors; actives 0.028% (n = 370,000); AID 624246; active means well fitted inhibition curve with a large enough effect in the polarisation, with a control signal flat; inconclusive means small, poorly fitted or top-dose-only effect, or effect the other way, or a change in a side signal; inactive means no such curve, though single readings can be large or run the other way; the % refers to the polarisation;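 further: polarization taken with two DNA probes labelled with fluorescein and Texas red; % of control where 0% means no effect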
Target sequence (P11308 whole entry, looked up, the tested form may be a part): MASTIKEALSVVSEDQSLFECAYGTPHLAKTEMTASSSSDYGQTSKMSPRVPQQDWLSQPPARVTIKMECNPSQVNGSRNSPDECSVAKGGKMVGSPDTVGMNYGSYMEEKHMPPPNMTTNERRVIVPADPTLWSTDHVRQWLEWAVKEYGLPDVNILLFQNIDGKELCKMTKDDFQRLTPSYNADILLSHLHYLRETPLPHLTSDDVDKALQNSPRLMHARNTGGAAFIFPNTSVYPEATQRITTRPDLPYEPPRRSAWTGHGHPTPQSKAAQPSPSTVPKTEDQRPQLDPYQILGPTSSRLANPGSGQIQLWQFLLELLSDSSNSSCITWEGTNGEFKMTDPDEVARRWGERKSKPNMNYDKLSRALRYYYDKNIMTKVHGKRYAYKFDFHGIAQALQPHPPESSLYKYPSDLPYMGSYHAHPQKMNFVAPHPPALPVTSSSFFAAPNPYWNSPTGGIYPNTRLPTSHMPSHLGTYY
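His-tagged ERG Ets domain (1 uM in the protein solution; 300mM KCl, 50mM Tris-HCl, 1mM EDTA, 1mM DTT, pH 7.5) received compound, then a probe mix of 5 nM fluorescein-DNA and 100nM Texas-615-DNA. Fluorescence polarization was read for both dyes.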
Numbers without * were called inactive. Unless noted, the call rests on the fitted dose curve; in most records, active means well fitted curve in the direction sought with a large enough effect; inconclusive means small, poorly fitted or top-dose-only effect, or another doubt; inactive means no such curve, though single readings can be large; an effect the other way counts as inactive or inconclusive. Potency means the concentration at half of the fitted maximal effect.

Results for Cc1cccc(Cn2cc(C(=O)c3ccccc3)c(=O)c3cc4c(cc32)OCO4)c1 ?
Abeta yeast res: inactive; TDP-43 yeast inh: 35µM*; FUS suppressor: inactive; ERG-DNA inh: 8%

What do the screens show for `CCN1C(=NCc2cccc(C(F)(F)F)c2)N[C@@H](c2cccc(C(F)(F)F)c2)C(C(=O)OC)=C1C`?
aSyn yeast inh: -4%

Results for CC(=O)c1cccc(NC(=O)c2nc(-c3ccccc3)n(-c3cccc(Cl)c3)n2)c1 ?
Abeta yeast res: inactive; TDP-43 yeast inh: 35µM*; FUS suppressor: inconclusive; ERG-DNA inh: 1%

What do the screens show for `COc1ccccc1NC(=O)CSc1oc(-c2ccccc2)nc1S(=O)(=O)c1ccccc1`?
Abeta yeast res: inactive; TDP-43 yeast inh: 6%; FUS suppressor: inactive; ERG-DNA inh: 5%

How did O=C1OCCN1C(=O)[C@H]1[C@H](c2ccc(Cl)cc2)C(c2ccc(F)cc2)=NN1c1ccc(Br)cc1 do in these assays?
Abeta yeast res: inactive; TDP-43 yeast inh: -23%; aSyn yeast inh: 10µM*; FUS suppressor: inconclusive; ERG-DNA inh: 4%

How did O=C(CSc1cccc[n+]1[O-])c1cccs1 do in these assays?
Abeta yeast res: inactive; Mito fusion act: -2%; TDP-43 yeast inh: 8%; aSyn yeast inh: 5%; FUS suppressor: inactive; ERG-DNA inh: -3%

What do the screens show for `COc1ccc2nc(N(Cc3cccnc3)C(=O)c3ccco3)sc2c1`?
Abeta yeast res: inactive; TDP-43 yeast inh: inconclusive; FUS suppressor: inactive; ERG-DNA inh: 0%

Results for O=S(=O)(/N=C(/NS(=O)(=O)c1ccccc1)c1ccccc1)c1ccccc1 ?
Abeta yeast res: inactive; Mito fusion act: -5%; TDP-43 yeast inh: 11%; aSyn yeast inh: 2%; FUS suppressor: inactive; ERG-DNA inh: 0%

Results for COc1cc(Cl)ccc1OCc1cc(C(=O)NCc2cc(C(C)C)no2)no1 ?
Abeta yeast res: inactive; Mito fusion act: 4%; TDP-43 yeast inh: 11µM*; aSyn yeast inh: 12%; ERG-DNA inh: 3%

How did CN(C)c1ccc(/C=N\NC(=S)SCN2C(=O)C3CCC(C)(C2=O)C3(C)C)cc1 (centres undefined) do in these assays?
Abeta yeast res: inconclusive; Mito fusion act: -2%; TDP-43 yeast inh: 13µM*; aSyn yeast inh: 1%; FUS suppressor: inactive; ERG-DNA inh: 10%

Results for S=c1[nH]nc(Cc2ccc(Br)cc2)n1/N=C/c1ccc(Cl)cc1 ?
Abeta yeast res: inconclusive; Mito fusion act: 24%; TDP-43 yeast inh: 8.9µM*; aSyn yeast inh: -14%; FUS suppressor: inactive; ERG-DNA inh: -6%

Results for CCCCSc1ncnc2c1c(-c1ccccc1)cn2-c1cccc(F)c1 ?
Abeta yeast res: inactive; TDP-43 yeast inh: -3%; FUS suppressor: inactive; ERG-DNA inh: 9%

What do the screens show for `O=C1c2ccccc2C(=O)N1CCc1csc(-c2ccccc2)n1`?
Abeta yeast res: inactive; Mito fusion act: 10%; TDP-43 yeast inh: 13µM*; aSyn yeast inh: inconclusive; FUS suppressor: inactive; ERG-DNA inh: 8%

How did CC[C@]12c3[nH]c4ccccc4c3CCN1C(=O)C(CC(=O)NC/C=C(\C)CCC=C(C)C)C[C@@H]2C(=O)N1CCN(C(=O)C2CC2)CC1 (some centres undefined) do in these assays?
Abeta yeast res: inactive; TDP-43 yeast inh: 0%; aSyn yeast inh: -10%; FUS suppressor: 18µM*; ERG-DNA inh: -6%

What do the screens show for `COC(=O)c1ccccc1NC(=O)Cn1c(=O)n(CCCC(=O)NCc2ccccc2OC)c(=O)c2ccccc21`?
Abeta yeast res: inactive; TDP-43 yeast inh: 10%; FUS suppressor: inactive; ERG-DNA inh: 6%

Results for O=C1C=C(c2cccc(Cl)c2O)C[C@@H](c2ccc(Cl)cc2)C1 ?
Abeta yeast res: inactive; Mito fusion act: 13µM*; TDP-43 yeast inh: 3.2µM*; aSyn yeast inh: -15%; FUS suppressor: inconclusive; ERG-DNA inh: -2%

What do the screens show for `O=C(O)C1=CC[C@@H](c2ccc(Cl)cc2)N(S(=O)(=O)c2ccc(Cl)cc2)[C@H]1c1ccc(Br)cc1`?
Abeta yeast res: inactive; TDP-43 yeast inh: inconclusive; aSyn yeast inh: 3%; FUS suppressor: inactive; ERG-DNA inh: 1%

What do the screens show for `COc1cc(C=C(C#N)c2ccc([N+](=O)[O-])cc2)ccc1O`?
Abeta yeast res: inactive; TDP-43 yeast inh: 4µM*; aSyn yeast inh: -15%; FUS suppressor: inactive

How did Cc1cc(Nc2ccc(C(C)C)cc2)nc(-n2nc(C)cc2C)n1 do in these assays?
Abeta yeast res: inactive; TDP-43 yeast inh: 20µM*; FUS suppressor: inconclusive; ERG-DNA inh: 0%

Results for O=C(Nc1nc(-c2ccccn2)cs1)c1cc(Cl)ccc1[N+](=O)[O-] ?
Abeta yeast res: 13µM*; Mito fusion act: -6%; TDP-43 yeast inh: inconclusive; aSyn yeast inh: inconclusive; FUS suppressor: inactive; ERG-DNA inh: -5%

What do the screens show for `CSc1nc(N)n2nc(C)cc2n1`?
Abeta yeast res: inactive; TDP-43 yeast inh: 9%; aSyn yeast inh: -9%; FUS suppressor: inactive

What do the screens show for `COc1ccc(Sc2nc(-c3ccccn3)ncc2OC)cc1`?
Abeta yeast res: inconclusive; Mito fusion act: 9%; TDP-43 yeast inh: 2%; aSyn yeast inh: 13%; FUS suppressor: inactive; ERG-DNA inh: -16%

Results for CC(NC(=S)NCc1ccc(F)cc1)C12CC3CC(CC(C3)C1)C2 (centres undefined) ?
Abeta yeast res: 5.6µM*; Mito fusion act: 2%; TDP-43 yeast inh: -6%; aSyn yeast inh: 3%; FUS suppressor: inactive; ERG-DNA inh: 14%

How did CS(=O)(=O)N1Cc2cc(C(=O)NCC3CCCCC3)nc(-c3cccc(-c4cccnc4)c3)c2[C@H]1CCO do in these assays?
Abeta yeast res: inactive; TDP-43 yeast inh: -4%; aSyn yeast inh: -4%; FUS suppressor: inconclusive

Results for CC1(C(=O)N2CCN(c3ccc([N+](=O)[O-])cc3)CC2)CC1(Cl)Cl (centres undefined) ?
Abeta yeast res: inactive; Mito fusion act: 10%; TDP-43 yeast inh: 11µM*; aSyn yeast inh: -3%; FUS suppressor: inactive; ERG-DNA inh: -8%

How did O=C(C1CCN(S(=O)(=O)Cc2ccccc2)CC1)N1CCN(c2ccccc2)CC1 do in these assays?
Abeta yeast res: inactive; TDP-43 yeast inh: 23%; FUS suppressor: inactive; ERG-DNA inh: -2%

What do the screens show for `COc1ccc(CNC(=O)CSc2ncc3c(n2)-c2ccc(Cl)cc2N(Cc2ccc(F)cc2)S3(=O)=O)cc1OC`?
Abeta yeast res: inactive; TDP-43 yeast inh: 3%; FUS suppressor: inactive; ERG-DNA inh: 0%

How did CS(=O)(=O)Nc1cccc(NC(=O)c2ccc(-c3ccc(F)c(F)c3)c3ccoc23)c1 do in these assays?
Abeta yeast res: inactive; TDP-43 yeast inh: 0%; aSyn yeast inh: 0%; FUS suppressor: inconclusive

What do the screens show for `COc1cccc(C(=O)Nc2ccc3nc(N4CCN(c5ncccn5)CC4)cc(C)c3c2)c1OC`?
Mito fusion act: 19%
